Assay outcomes (PubChem BioAssay)
Only some compounds are listed: those with a hit (about 3% of all), similar ones and a draw of the others.
ALOX12 inhib = qHTS Assay for Inhibitors of 12-hLO (12-human lipoxygenase); Polyunsaturated fatty acid lipoxygenase ALOX12 (Homo sapiens), P18054; purified 12-hLO, xylenol orange hydroperoxide absorbance; Potency, µM (highest dose often 57.1 µM), hits mostly inhibitors; actives 0.12% (n = 150,000); also: nearly all actives have a fitted effect of over 55% in size
Target sequence (P18054 whole entry, looked up): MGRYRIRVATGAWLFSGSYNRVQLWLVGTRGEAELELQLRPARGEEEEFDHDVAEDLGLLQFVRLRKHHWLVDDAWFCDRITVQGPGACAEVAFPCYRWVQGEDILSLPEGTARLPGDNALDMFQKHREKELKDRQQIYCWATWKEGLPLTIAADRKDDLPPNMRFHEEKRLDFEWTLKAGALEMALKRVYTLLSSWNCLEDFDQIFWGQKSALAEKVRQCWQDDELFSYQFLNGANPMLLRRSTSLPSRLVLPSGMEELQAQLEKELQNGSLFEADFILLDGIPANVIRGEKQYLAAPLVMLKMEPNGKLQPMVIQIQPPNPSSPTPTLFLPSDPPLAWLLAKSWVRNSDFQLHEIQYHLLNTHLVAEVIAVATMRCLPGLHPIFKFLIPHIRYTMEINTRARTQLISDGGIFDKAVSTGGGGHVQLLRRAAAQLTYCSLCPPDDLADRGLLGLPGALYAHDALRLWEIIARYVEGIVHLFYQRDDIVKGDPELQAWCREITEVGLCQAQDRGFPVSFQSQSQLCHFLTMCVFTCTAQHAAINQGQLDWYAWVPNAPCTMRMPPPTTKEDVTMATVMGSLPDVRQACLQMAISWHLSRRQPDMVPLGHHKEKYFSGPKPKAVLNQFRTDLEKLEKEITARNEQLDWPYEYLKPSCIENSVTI
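Hydroperoxide formation by human 12-lipoxygenase from 40 uM arachidonic acid was followed colorimetrically via ferric-xylenol orange complex, using the 573/405 nm absorbance ratio. Enzyme concentration was 150 nM, with 30 min reaction at room temperature.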
ALOX15B inhib = qHTS Assay for Inhibitors of 15-hLO-2 (15-human lipoxygenase 2). Polyunsaturated fatty acid lipoxygenase ALOX15B (Homo sapiens), O15296. AID 881, 2007. purified 15hLO-2, xylenol orange hydroperoxide absorbance. Potency, µM (top dose mostly 57.1 µM), most hits filed as inhibitors. actives 0.56% (n = 110,000); also: nearly all actives have a fitted effect of over 60% in size
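Read-out: hydroperoxide product oxidises ferrous iron, measured as xylenol orange complex via the 573-to-405 nm absorbance ratio after 30 min. Reaction: 50 nM enzyme, 15 min compound preincubation, 45 uM arachidonic acid, 90 min RT, Hepes pH 7.5 with Triton X-100.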
PNC inhibitor = High Content Assay for Compounds that inhibit the Assembly of the Perinucleolar Compartment; AID 2417, 2010; PC3M PTB-GFP, PNC prevalence imaging, 16 h; hits give low values; activity change (PNC), negative = inhibition, % at 10 µM; actives 3.1% (n = 140,000);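 active = readout at or below -70, meaning at least 70% loss of cells showing the perinucleolar compartment, a nuclear body marking cancer cells; inconclusive = readout between -30 and a set limit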
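Compounds are pinned in duplicate onto adhered PC3M cells stably expressing GFP-tagged PTB and incubated 16 h at 37 C. Cells are then fixed, nuclei stained with Hoechst, and PNC-positive cells counted.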
IMPase cell inh = qHTS Assay for Identifying the Cell-Membrane Permeable IMPase Inhibitors; inhibition (IP1 accumulation), % at 46.1 µM; CHO-M1 cells, IP1 accumulation, HTRF TR-FRET ratio; AID 901, 2007; 120,000 tested, under 10 active; Inositol monophosphatase 1 (Rattus norvegicus), P97697; active = well fitted curve in the direction sought with a large enough effect in the signal ratio, not every such curve was filed as active; inconclusive = small, poorly fitted or top-dose-only effect, or a change in a side signal; inactive = no such curve, though single readings can be large or run the other way; the % refers to the signal ratio;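 also: cells stimulated with carbachol in lithium chloride buffer; higher means more IMPase inhibition seen as more IP1 and lower FRET ratio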
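CHO-M1, 2000 cells/well, cultured 16–30 h; cpd up to 46 uM; carbachol (50 uM solution, stimulation buffer w/ 50 mM LiCl, pH 7.4), 30 min 37C; IP-One TR-FRET, 10 min RT; Ex 320/Em 665, 620; Hill-fit AC50.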
Numbers stand for hits; [ ] = dose if it differs, or a comment. Unless noted, calls follow the shape of the dose curve; as a rule, active = well fitted curve in the direction sought with a large enough effect; inconclusive = small, poorly fitted or top-dose-only effect, or another doubt; inactive = no such curve, though single readings can be large; an effect the other way counts as inactive or inconclusive.

`COc1cccc(C(C(=O)NC2CCCCC2)N(C(=O)c2ccco2)c2ccc(-n3cnnn3)c(C)c2)c1` (configuration not stated) gave ALOX12 inhib inactive, PNC inhibitor -100.0 and IMPase cell inh inactive.
`CCOC(=O)c1cnc2c(OC)cccc2c1Nc1cccc(O)c1` gave IMPase cell inh inactive.
COc1ccc(C2C(C(=O)Nc3cccnc3)=C(C)Nc3nc(-c4cccs4)nn32)cc1 (configuration not stated) was read as ALOX12 inhib inactive, PNC inhibitor inactive and IMPase cell inh inactive.
Screening COc1cccc(/C=N/NC(=O)c2cc(-c3ccc(C)cc3)n[nH]2)c1O returned ALOX12 inhib inactive.
Screening COc1ccccc1N1CCN(C(=O)CN(c2ccccc2OC)S(=O)(=O)c2ccccc2)CC1 returned ALOX12 inhib inactive, ALOX15B inhib inactive, PNC inhibitor inactive and IMPase cell inh inactive.
For COCCCN1CN(Cc2ccccc2)CNC1=S the results were ALOX12 inhib inactive, PNC inhibitor -92 and IMPase cell inh inactive.
Cc1ccc(S(=O)(=O)N(Cc2ccc(Cl)cc2)c2ccccc2C(=O)NCc2ccco2)cc1 was read as ALOX12 inhib inactive, PNC inhibitor inconclusive and IMPase cell inh inactive.
`O=C(COC(=O)C12CC3CC(CC(C3)C1)C2)Nc1ncc(Cl)cc1Cl` gave ALOX12 inhib inactive, ALOX15B inhib inactive, PNC inhibitor -88 and IMPase cell inh inconclusive.
Screening O=C1C2C3C=CC(CO)(O3)C2C(=O)N1c1ccc(-c2ccccc2)cc1 (configuration not stated) returned ALOX12 inhib inconclusive, ALOX15B inhib 0.4µM, PNC inhibitor inconclusive and IMPase cell inh inactive.
For CN1CCN(c2ncc3nc(CCc4ccccc4)c(=O)n(C4CC4)c3n2)CC1 the results were ALOX15B inhib inactive.
Screening CC1=CC(C)(C)N(S(=O)(=O)c2ccc(C)cc2)c2cc(C)ccc21 returned ALOX12 inhib inactive, ALOX15B inhib inactive, PNC inhibitor -95.2 and IMPase cell inh inactive.
Cc1cc(C)n(C(CC(=O)N2CCc3ccccc3C2)C(=O)O)n1 (configuration not stated) was read as ALOX12 inhib inactive, ALOX15B inhib inactive, PNC inhibitor -126.5 and IMPase cell inh inactive.
`C=CCN1c2ccccc2[C@]23C[C@@H](C(=O)OC)N(S(=O)(=O)c4ccc(Br)cc4)C2=NC(C(=O)OC)=C(C(=O)OC)[C@H]13` gave ALOX12 inhib inactive[11.4 µM].
For Cc1nn(-c2ccccc2)c(N)c1N=Nc1ccccc1 the results were ALOX12 inhib inactive and PNC inhibitor inactive.
Screening CC1CCN(S(=O)(=O)c2cc(C(=O)N3CCN(c4ncccn4)CC3)ccc2Br)CC1 returned ALOX12 inhib inactive and PNC inhibitor inactive.
Screening Cc1ccc(-n2nc(CN3CCOCC3)c(-c3ccccc3)c2N)c(C)c1 returned ALOX12 inhib inactive, PNC inhibitor inactive and IMPase cell inh inactive.
COc1ccc(/C=C/C(=O)OCC(=O)Nc2ccc(Cl)c(S(=O)(=O)N(C)C)c2)cc1OC was read as ALOX12 inhib inactive and PNC inhibitor -110.
For CSc1nc(Sc2ccccc2Cl)c2ccccc2n1 the results were ALOX12 inhib inactive, ALOX15B inhib inactive, PNC inhibitor inconclusive and IMPase cell inh inactive.
For CC#CCN(CC#CC)S(=O)(=O)c1ccc(S(=O)(=O)N2CCOCC2)cc1 the results were ALOX12 inhib inactive, ALOX15B inhib inactive, PNC inhibitor -105 and IMPase cell inh inactive.
Screening CC(NC(=O)/C=C/c1ccc(Br)cc1)c1ccccc1 (configuration not stated) returned ALOX12 inhib inactive, PNC inhibitor -84.2 and IMPase cell inh inactive.
Cc1cccc(CNc2ccnc(-c3ccccc3CN(C)C)n2)c1 was read as ALOX12 inhib inactive and ALOX15B inhib inactive.
`COc1ccccc1-n1c(SCC(=O)N2CCCC2)nc2cccnc21` gave ALOX12 inhib inactive, ALOX15B inhib inactive, PNC inhibitor -110.1 and IMPase cell inh inactive.
`COc1cc(C2NC(C(=O)O)Cc3c2[nH]c2ccccc32)cc(OC)c1OC` (configuration not stated) gave ALOX12 inhib inactive, ALOX15B inhib inactive, PNC inhibitor inconclusive and IMPase cell inh inactive.
For COc1ccc(OC)c(NC(=O)C(=O)NCCC2=CCCCC2)c1 the results were ALOX12 inhib inactive and PNC inhibitor inactive.
